Activity calls are given as the source filed them. How the calls were made is not given here.

In this experiment the target is Serine/threonine-protein kinase pim-1 (Homo sapiens) (UniProt P11309). Nature of the experiment: PIM1 kinase ligand binding by thermal shift, biophysical, human, melting temperature shift (AID 393). Conditions: Thermal shift assay, at 10 µM, stronger effect = higher value; protein 2 µM, buffer 10 mM Na Citrate, pH 6.5, NaCl 150 mM unless noted.
Sequence of Serine/threonine-protein kinase pim-1 (Homo sapiens) (P11309 whole entry, looked up): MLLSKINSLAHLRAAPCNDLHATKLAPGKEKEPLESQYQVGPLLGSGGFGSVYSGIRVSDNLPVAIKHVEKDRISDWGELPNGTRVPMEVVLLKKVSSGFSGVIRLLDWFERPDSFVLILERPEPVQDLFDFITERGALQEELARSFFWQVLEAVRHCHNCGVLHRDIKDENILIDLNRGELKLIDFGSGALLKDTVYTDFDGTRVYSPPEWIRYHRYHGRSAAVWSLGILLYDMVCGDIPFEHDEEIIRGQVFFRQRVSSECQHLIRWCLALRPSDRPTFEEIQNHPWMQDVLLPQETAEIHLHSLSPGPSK
As to `CCn1cnc2c(Nc3cccc(Cl)c3)nc(N[C@@H]3CCCC[C@@H]3N)nc21`, the Tm shift is 5.8 Celsius (active).

On to `O=C1NC(=O)c2c1c1c3ccccc3n3c1c1c2c2ccccc2n1[C@@H]1CCC3O1`, for which the Tm shift was 12.7 Celsius [protein 2 µM, buffer 10 mM PIPES, pH 6.5, NaCl 150 mM] (active).

Regarding `O=C1Nc2ccccc2/C1=C\c1cnc[nH]1`, the Tm shift was 3.92 Celsius [protein 3 µM, buffer 10 mM HEPES] (active).

In the case of `N#C/C(=C1\Nc2ccccc2S1)c1ccnc(NCCc2cccnc2)n1`, the Tm shift is 10.3 Celsius (active).

`Cc1c2ccncc2c(C)c2c1[nH]c1ccccc12`: the Tm shift is 8.6 Celsius (active).

(Values after PubChem BioAssay AID393 (SGCOxCompounds, 2006).)
